Results as given in PubChem BioAssay.
The source made the active and inactive calls. How the calls were made is not given here.

Assay: inhibition of 3D7 malaria parasite growth – strain 3D7 (AID 2306);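 further: 0% = DMSO wells and 100% = chloroquine plus artemisinin control wells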
Conditions: P. falciparum 3D7 erythrocytic growth, LDH absorbance, 72 h; at 2 µM; active compounds read high

Growth inhibition, active:
COC(=O)C(=C(C)C)N1C(=O)[C@@H](NC(=O)OCc2ccccc2)[C@H]1SS[C@@H]1[C@H](NC(=O)OCc2ccccc2)C(=O)N1C(C(=O)OC)=C(C)C 97%, CCCCN(CCCC)CCC(O)C(=Cc1ccc(Cl)cc1Cl)c1ccc(C(F)(F)F)cc1N (stereo not drawn) 100%, CCc1ccc(-n2cc(C(=O)c3cc(Br)ccc3O)cc(C#N)c2=O)cc1 97%, Oc1cccc(Nc2ccnc3cc(-c4cc5ccccc5o4)ccc23)c1 102%, Cc1cc(C2CCN(CCCCNC(=O)c3ccc(NC(=O)c4ccc(Cl)cc4)cc3)CC2)c(C)cc1OCc1ccncc1 100%, COc1ccc2nccc(NN=Cc3ccc([N+](=O)[O-])cc3)c2c1 100%, COc1ccccc1C1CCN(C2CCC(NC(=O)c3cc(-c4ccc(Cl)cc4)cs3)CC2)CC1 (stereo not drawn) 101%, Cc1cc(Nc2ccc(Cl)cc2)n2nc(C(F)(F)F)nc2n1 97%, COc1ccc2nccc([C@@H](O)CN3CCC(NCc4cc5ccccc5[nH]c4=O)CC3)c2c1 97%, Nc1c(Cl)cc(C(O)CNCCCCCOCCc2ccccc2)cc1C(F)(F)F (stereo not drawn) 99%, COc1ccc(-c2cnc3ccc(NCc4ccc(F)cc4)nn23)cc1OC 97%, CCCN(CCC)C(=O)c1cc(C(=O)N[C@@H](Cc2ccccc2)[C@H](O)CNC2CC2)cc(N2CCCCS2(=O)=O)c1 100%, CN(C)CCOc1ccc(-c2cc(-c3ccc(Cl)c(O)c3)c(-c3ccncc3)o2)cc1 102%
